G9a block: qHTS Assay for Inhibitors of Histone Lysine Methyltransferase G9a | AID 504332, 2011 | Potency, µM (titrated, usually from 102 µM), inactives show at the highest dose activity, negative = inhibition, usual class: inhibitors | actives 8.8% (n = 350,000) | G9a H3K9 monomethylation, AlphaScreen, 2 h | Histone-lysine N-methyltransferase EHMT2 (Homo sapiens), Q96KQ7; note: potency is the fitted concentration of half-maximal effect; % is set by controls: 0 for no effect and ±100 for the full control effect; nearly all actives have a fitted effect of over 75% in size
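Quantitative HTS format: methyltransferase activity on a biotin-tagged H3K9 peptide is measured by AlphaScreen, using a rabbit anti-monomethyl-H3K9 antibody with streptavidin donor and anti-IgG acceptor beads. Final levels are 20 nM enzyme, 500 nM peptide, 20 uM SAM; 2 h RT.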
HP1b binding inh: HTS for Inhibitors of HP1-beta Chromodomain Interactions with Methylated Histone Tails | AID 540317, 2011 | Potency, µM (top dose mostly 114 µM), for inactives: at the highest dose activity change, negative = inhibition, most hits filed as inhibitors | Chromobox protein homolog 1 (Homo sapiens), P83916 | actives 0.56% (n = 390,000) | AlphaScreen HP1-beta / biotin-H3K9me3 peptide binding; note: potency is the fitted concentration of half-maximal effect; nearly all actives have a fitted effect of over 70% in size
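HP1-beta protein (50 nM final) preincubated 30 min at room temperature with biotinylated H3(1-18)K9me3 peptide (50 nM) in PBS pH 7.4, 0.01% Tween-20, then compound added for 30 min. AlphaScreen streptavidin donor/nickel chelate acceptor beads (10 ug/mL final), 30 min dark, luminescence read.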
PI5P4Ka inh: qHTS for Inhibitors of phosphatidylinositol 5-phosphate 4-kinase (PI5P4K) | AID 652105, 2013 | Phosphatidylinositol 5-phosphate 4-kinase type-2 alpha (Homo sapiens), P48426 | actives 1.2% (n = 330,000) | PI5P4Kalpha enzyme, ADP-Glo luminescence, 60 min; hits give low values | max response, %; active = max response of -50% or lower; inconclusive = between -30% and -50%; inactive = -30% or higher; note: value at the top dose of about 77 µM; % is set by controls: 0 for no effect and ±100 for the full control effect
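Human PI5P4Kalpha with substrate in 0.038 M HEPES pH 7.4, 0.28 mM EGTA, 0.1% CHAPS, 5% DMSO; reaction started with 5 microM ATP (final), 60 min at room temperature. ADP formed read by ADP-Glo luminescence.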
JMJD2A Tudor inh: qHTS Assay for Inhibitors of JMJD2A-Tudor Domain | actives 4.4% (n = 390,000) | Potency, µM (titrated, usually from 114 µM), inactives show top-dose activity change, negative = inhibition, hits mostly inhibitors | Lysine-specific demethylase 4A (Homo sapiens), O75164 | AID 504339, 2011 | AlphaScreen JMJD2A-Tudor / H3K4me3 peptide binding; note: potency is the fitted concentration of half-maximal effect; % is set by controls: 0 for no effect and ±100 for the full control effect; nearly all actives have a fitted effect of over 50% in size
PLK1 PBD inh: qHTS for Inhibitors of PLK1-PDB (polo-like kinase 1 - polo-box domain): Primary Screen | Serine/threonine-protein kinase PLK1 (Homo sapiens), P53350 | Plk1 PBD binding of FITC phosphopeptide, fluorescence polarization | Potency, µM, for the others: max response, negative = inhibition, usual class: inhibitors | actives 2.8% (n = 360,000); note: potency is the fitted concentration of half-maximal effect; series mostly up to about 57 µM; % is set by controls: 0 for no effect and ±100 for the full control effect; nearly all actives have a fitted effect of over 65% in size
Target sequence (P53350 whole entry, looked up, the tested form may be a part): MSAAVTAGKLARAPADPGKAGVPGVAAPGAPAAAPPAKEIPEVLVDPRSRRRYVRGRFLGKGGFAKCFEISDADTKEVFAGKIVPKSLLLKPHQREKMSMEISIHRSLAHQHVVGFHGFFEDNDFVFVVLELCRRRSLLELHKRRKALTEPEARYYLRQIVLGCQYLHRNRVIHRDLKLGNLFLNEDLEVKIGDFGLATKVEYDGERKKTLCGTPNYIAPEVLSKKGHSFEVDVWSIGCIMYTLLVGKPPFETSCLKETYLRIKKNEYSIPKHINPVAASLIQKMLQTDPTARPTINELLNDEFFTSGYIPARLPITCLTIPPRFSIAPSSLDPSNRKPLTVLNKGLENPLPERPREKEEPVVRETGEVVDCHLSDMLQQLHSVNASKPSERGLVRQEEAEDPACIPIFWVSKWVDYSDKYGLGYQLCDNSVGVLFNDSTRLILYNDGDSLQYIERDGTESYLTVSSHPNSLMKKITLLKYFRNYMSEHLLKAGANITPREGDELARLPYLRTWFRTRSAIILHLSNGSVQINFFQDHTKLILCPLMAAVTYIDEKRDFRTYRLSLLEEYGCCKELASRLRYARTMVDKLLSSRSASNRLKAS
BAZ2B block: qHTS Assay for Inhibitors of BAZ2B. Bromodomain adjacent to zinc finger domain protein 2B (Homo sapiens), Q9UIF8. AlphaScreen BAZ2B-H3K14Ac peptide displacement. Potency, µM (series often up to 114 µM), for inactives: top-dose activity change, negative = inhibition, most hits filed as inhibitors. actives 4.4% (n = 360,000); note: potency is the fitted concentration of half-maximal effect; % is set by controls: 0 for no effect and ±100 for the full control effect; nearly all actives have a fitted effect of over 60% in size
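Multi-concentration screen (max 110 uM) measuring displacement of acetylated histone H3 peptide from BAZ2B by AlphaScreen, using 50 nM protein, 50 nM peptide and 10 ug/mL streptavidin donor plus Ni-chelate acceptor beads.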
* marks the source's active call; other numbers are inactive results; ? = inconclusive; . = no result given; [ ] = remark or other dose. Compounds with a hit are over-represented: about 12% of the library has one in this group of screens. Unless noted, calls come from the whole dose curve; as a rule, active = well fitted curve in the direction sought with a large enough effect; inconclusive = small, poorly fitted or top-dose-only effect, or another doubt; inactive = no such curve, though single readings can be large; an effect the other way counts as inactive or inconclusive.

SMILES	G9a block	HP1b binding inh	PI5P4Ka inh	JMJD2A Tudor inh	PLK1 PBD inh	BAZ2B block
Cc1ccc2c(CN3CC(C)CC(C)C3)cc(=O)oc2c1 (stereo not drawn)	5%	53%	8	3%	-2%	14%
C#CCOCCOCCOCCNc1nc(N2CCOCC2)nc(N2CCN(C(=O)[C@H](CCCCN)n3cc([C@@H](N)CC(C)C)nn3)CC2)n1	?	48%	0	-26%	-16%	-37%
COC(=O)c1c(NC(=O)COc2ccc(Cl)cc2C)sc2c1CCCCC2	7.9µM*	-17%	.	-9%	.	-10%
COc1cc(/C=C2\SC(=S)N(c3cccnc3)C2=O)ccc1O	-49%[59 µM]	34%	-7	-31%	-28%	?
O=C(C(Cc1ccccc1)n1cccc1)N1CCN(Cc2ccccc2)CC1 (stereo not drawn)	32µM*	1%	3	?	-3%	50µM*
Cc1ccc2cc(CN(Cc3ccccc3)Cc3nnnn3C3CCCC3)c(=O)[nH]c2c1	-7%[12.7 µM]	14%	.	-27%	2%	4%
CSCCC(NS(=O)(=O)c1cccs1)C(=O)Nc1ccc(C)c(Cl)c1 (stereo not drawn)	?	29%	.	-8%	.	-19%
Cc1ccc(CNC(=O)CSc2c(C(C)C)cnc3c2c(=O)n(C)c(=O)n3C)cc1	7%[59 µM]	22%[57 µM]	.	-17%	.	4%
CCN(CC)S(=O)(=O)c1ccc(OC)c(NC(=O)c2cc3c(=O)n4ccccc4nc3s2)c1	40µM*	25%	-5	-11%	-6%	10%
CC(=O)Nc1ccc(-c2csc(NCCc3ccccc3)n2)cc1	.	7%	2	-28%	-19%	-9%
Cc1cccc(NC(=O)C(NS(=O)(=O)c2ccc3c(c2)CCC(=O)N3)c2ccccc2)n1 (stereo not drawn)	22µM*	25%	.	?	13µM*	1%
COc1nccnc1NS(=O)(=O)c1ccc(NC(=S)NC(=O)/C=C/c2ccccc2)cc1	?	-7%	-11	79µM*	30µM*	-13%
CC(C)C(CCNC1CCN(C)CC1)c1ccc(Cl)cc1 (stereo not drawn)	?	-26%	-2	56µM*	-5%	-36%
CCCCNC(=O)NNc1nc(Cl)cc(C)c1C#N	32µM*	36%	1	7%	4%	-5%
O=C(NCCN1CCC(n2c(=O)[nH]c3ccccc32)CC1)c1cccc(Cl)c1	.	.	-4	.	0%	.
O=C(O)c1cccc(NC(=S)NC(=O)c2ccncc2)c1	45µM*	-19%	-7	?	-5%	.
CSCCC(C(=O)NC1CCCC1)n1c(-c2ccncc2)nc2ccccc21 (stereo not drawn)	.	.	3	.	-14%	.
CCOC(=O)[C@]12CCCC=C1N(CCC1=CCCCC1)C(=O)[C@H](CC(=O)NCc1cccc(C(F)(F)F)c1)C2	.	.	10	.	-3%	.
CCOC(=O)Cc1csc(NC(=O)NC2(C(F)(F)F)Oc3cc(Cl)c(Cl)cc3O2)n1	13µM*	3%	-6	?	21µM*	?
CN(C)CCN1CCc2ccccc21	?	4%	-2	-34%	-3%	?
COc1ccc(C(=O)N2CCc3cc(OC)c(OC)cc3C2COc2ccccc2OC)cc1 (stereo not drawn)	-35%[59 µM]	19%	.	-35%	.	-38%
CCN1CCS/C1=C\C=C\C1=[N+](CC)CCS1	3.2µM*	45%	1	-11%	8%	-20%
NC(=O)c1ccccc1NC(=O)CS(=O)(=O)Cc1ccccc1	-28%	-16%	-29	-17%[11.4 µM]	24µM*	62%
CCCCN1C(=O)c2ccccc2C1C(=O)NC1CCCC1 (stereo not drawn)	11%[59 µM]	3%	.	-4%	-2%	6%
Oc1c(N=NC(=S)Nc2ccccc2F)c2ccccc2n1Cc1ccc(Cl)cc1	10µM*	-6%	3	?	0%	?
SMILES	G9a block	HP1b binding inh	PI5P4Ka inh	JMJD2A Tudor inh	PLK1 PBD inh	BAZ2B block
Cc1ccc2c(CN3CCCCC3CCO)cc(=O)oc2c1 (stereo not drawn)	25µM*	32%	3	0%	-2%	3%
NCCC(O)C(=O)NC1C[C@@H](N)[C@H](O[C@@H]2OC(CN)C(O)C(O)C2O)C(O)[C@H]1O[C@H]1OC(CO)C(O)C(N)C1O (stereo partly drawn)	15%[2.33 µM]	.	.	.	.	.
COc1cc(C)c(NC(=S)Nc2ccc(C)c(Cl)c2)cc1OC	?	?	-3	-32%	?	-37%
O=C1C2CC=C(Cl)CC2C(=O)N1CCC[n+]1cccc2ccccc21 (stereo not drawn)	7%	27%	-2	-6%	0%	11%
NC(=O)c1ccc(NC(=O)CN2CCN(c3ccccc3)CC2)cc1	.	42%	3	-11%	-1%	?
CCOCCn1c(SCC(=O)OCc2ccccc2)nc2c1c(=O)[nH]c(=O)n2C	26%[12.7 µM]	6%	-7	-4%	21µM*	-2%
COc1ccc([C@H]2C[C@H](O)[C@@H](n3cc(-c4ccc(F)cc4)nn3)CN2CC2CCCCC2)cc1	.	.	20	.	1%	.
COc1ccc(O)c(/C=N/c2sc(C)c(C)c2C#N)c1	?	?	?	79µM*	30µM*	-33%
Cc1ccsc1CN1CCC(C(=O)NCc2ccccc2Cl)CC1	10µM*	?	2	7.9µM*	-3%	-8%
CCN(CC(=O)Nc1ccc(Br)cc1)CC(=O)Nc1cc(C)on1	79µM*	21%	6	-5%	-1%	14%
O=C(Nc1ccc(C(=O)O)cc1)/C(=C\c1ccco1)NC(=O)c1ccc(Br)o1	35µM*	?	-12	?	30µM*	-2%
CCOC(=O)C1(c2ccccc2)SC(C(=O)OCC)(c2ccccc2)S1 (stereo not drawn)	.	.	3	.	21µM*	.
CC(=O)c1ccc(NC(=O)COCc2cc(-c3ccc(F)cc3)on2)cc1	6%[59 µM]	4%	.	-10%	.	3%
S=c1[nH]nc(COc2ccccc2)n1/N=C/c1cccnc1	1.8µM*	-9%	-16	10µM*	?	-6%
CCN(CC)CCOC(=O)/C=C/c1ccccc1OC	-3%[59 µM]	40%	4	-11%	-8%	0%
